The values that follow come from PubChem BioAssay (NCATS).

Molecules are shown by their SMILES. Results filed as inconclusive are left out. The source made the active and inactive calls. Unless noted, calls come from the whole dose curve; as a rule, active = well fitted curve in the direction sought with a large enough effect; inconclusive = small, poorly fitted or top-dose-only effect, or another doubt; inactive = no such curve, though single readings can be large; an effect the other way counts as inactive or inconclusive.

The nature of assay [1]: AP1 Signaling Pathway (AID 357; active = well fitted curve in either direction with a large enough effect, not every such curve was filed as active; note: % is set by controls: 0 for no effect and ±100 for the full control effect). Conditions: ME-180 AP-1-bla reporter, EGF-induced, beta-lactamase ratio, 5 h; at 7.69 µM (top of the series) unless noted. The gist of the method: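 Cells are seeded overnight, exposed to compound titrations and an EC50 level of EGF for 5 hours at 37 °C, then loaded with CCF4 dye for 2.5 hours. Beta-lactamase activity under the AP-1 element is read as a blue/green ratio.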

Assay [2] in a line: Stat Signaling Pathway (AID 446; active = well fitted curve in either direction with a large enough effect, not every such curve was filed as active;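 note: ME-180 cervical cancer cells given 40 pM IL-6 alongside compound; SIE-controlled beta-lactamase reporter measured as 460/530 nm FRET emission ratio; % is set by controls: 0 for no effect and ±100 for the full control effect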). To be noted: ME-180 (cervical carcinoma) SIE beta-lactamase reporter, IL-6 stimulated, 5 h; at 7.69 µM (top of the series) unless noted. The gist of the method:
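Overnight-plated ME-180 cells bearing a STAT Inducible Element beta-lactamase reporter; 5 h co-exposure to compound and 40 pM IL-6; values normalized to 300 pM IL-6 and 125 nM JAK inhibitor controls.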

Assay [3] addresses Glucocorticoid receptor (Homo sapiens) (UniProt P04150). Put plainly: GR-EFC Redistribution (AID 451; calls by dose curve; note: potency is the fitted concentration of half-maximal effect). Conditions: CHO-K1 GR-EFC translocation, beta-gal luminescence, 2 h. The gist of the method: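 CHO-K1 cells expressing nuclear EA and GR-ED fragments of b-gal; compounds titrated up to 46 uM final, 2 h at 37 C. GR nuclear translocation read as complemented b-gal luminescence after 1 h RT detection.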

The target of assay [4] is Mitogen-activated protein kinase 10 (Mus musculus) (UniProt Q61831). Put plainly: JNK3 AlphaScreen Assay (AID 530; active = well fitted curve in either direction with a large enough effect, not every such curve was filed as active;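 note: kinase came from lysate of stimulated human HepG2 cells; signal reports phosphorylation of biotinylated GST-cJun 1-79 at Ser73 with 10 µM ATP; % is set by controls: 0 for no effect and ±100 for the full control effect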). The gist of the method:
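Activity was read by AlphaScreen after JNK3-containing HepG2 lysate (cytokine pre-activated) phosphorylated biotinylated GST-cJun with 10 uM ATP at room temperature. Phospho-Ser73 cJun antibody with Protein-A acceptor beads provided detection.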
(Alpha assays give light when donor and acceptor beads are brought close together.)

The target in assay [5] is 3',5'-cyclic-AMP phosphodiesterase 4B (Homo sapiens) (UniProt Q07343). Put plainly: qHTS Assay for Inhibitors of PDE-IV (AID 607; active = well fitted activation curve with a large enough effect in the main read-out, with a control signal flat, not every such curve was filed as active; note: % of control where 0% means no effect). The gist of the method:
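Live HEK293 cells with a modified cyclic nucleotide-gated (CNG) channel report intracellular cAMP via membrane-potential dye fluorescence (ex 535/em 590 nm). Endogenous PDE-IV was targeted. Compounds were tested at up to 22.9 uM final; RO 20-1724 100 uM served as control.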

Assay [6] is described as follows: qHTS Assay for Lipid Storage Modulators (AID 1519; calls by dose curve). Conditions: Drosophila S3 cells, BODIPY lipid droplet/cell ratio, laser cytometry, cells loaded with oleic acid; for activity change, negative = inhibition: at 57.5 µM (top of the series). The gist of the method: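 Cells seeded at 5,000 per well were treated with compounds over a concentration series and loaded with oleic acid (400 uM, as added). Lipid droplet fluorescence (488 nm excitation, 500-530 nm channel) was read by laser-scanning cytometry and normalized to 20 uM Triacsin C.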
On the technique in general: Quantitative high-throughput screening tests each substance at several concentrations.

Assay [7] is described as follows: Primary qHTS for small molecule stabilizers of the endoplasmic reticulum resident proteome: Secreted ER Calcium Modulated Protein (SERCaMP) assay (AID 1508630). Note: % is set by controls: 0 for no effect and ±100 for the full control effect. The gist of the method: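 The SH-SY5Y reporter protocol was run at 3 concentrations up to 38.3 uM (primary) or 11 concentrations (follow-up): 16 h compound, 100 nM thapsigargin for 4 h, then extracellular luciferase luminescence.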

The target of assay [8] is Cytochrome P450 1A2 (Homo sapiens) (UniProt P05177). Put plainly: p450-cyp1a2 (AID 410; calls by dose curve; note: potency is the fitted concentration of half-maximal effect;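 for activity change, negative = inhibition: -100% = full effect of reference inhibitor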). The gist of the method:
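O-Demethylation of luciferin 6' methyl ether by human CYP1A2 is monitored as luciferase luminescence. Substrate sits at Km (100uM); enzyme is 20nM. Values are scaled to 57 uM furafylline as maximal inhibition.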

The target in assay [9] is Glucocorticoid receptor (Homo sapiens) (UniProt P04150). Put plainly: GR-GFP Redistribution (AID 450;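 active = compounds whose dose series gives a full or clear partial fitted curve of increased nuclear translocation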; note: potency is the fitted concentration of half-maximal effect). To be noted: U2OS GR-GFP nuclear translocation, laser cytometry, 2 h.
In assay [10] the target is Cytochrome P450 3A4 (Homo sapiens) (UniProt P08684). Briefly: qHTS Assay for Inhibitors and Substrates of Cytochrome P450 3A4 (AID 884). Note: potency is the fitted concentration of half-maximal effect; nearly all actives have a fitted effect of over 50% in size. The gist of the method: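 Luminescent readout of luciferin produced by CYP3A4 (20 nM) dealkylation of Luciferin-PPXE, 25 uM (its KM). NADPH-driven reaction ran 60 min at RT after 10 min compound preincubation; data scaled to 57 uM ketoconazole as 100% inhibition.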

Assay [11] has the same target. Briefly: qHTS Assay for Activators of Cytochrome P450 3A4 (AID 885). Note: nearly all actives have a fitted effect of over 65% in size. The gist of the method:
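Using 20nM recombinant human CYP3A4 in potassium phosphate (200mM), substrate Luciferin-PPXE at 25uM, luminescent luciferin detection followed a 60-min RT NADPH reaction; data scaled to 57 uM ketoconazole.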

Assay [12] is described as follows: Confirmation and Secondary Assay for Modulators of Hemoglobin Beta Chain Splicing at IVS2 705 locus (AID 930).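 Note: HeLa cells stably expressing the EGFP-705 splicing reporter; GFP fluorescence per well restored by corrected splicing of the IVS2-705 intron in EGFP; % of control where 0% means no effect.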 The gist of the method:
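Fluorescence gain (488 nm laser, 500-520 nm PMT) reflects restored correct splicing of a mutant IVS2-705 intron inside EGFP in stably transfected HeLa cells after 2-day compound treatment.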

The nature of assay [13]: NFAT Signaling Pathway (AID 444; active = well fitted curve in either direction with a large enough effect, not every such curve was filed as active). To be noted: Jurkat NFAT-bla M1, carbachol, beta-lactamase ratio, 5 h; at 7.69 µM (top of the series) unless noted. The gist of the method: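 Jurkat cells with NFAT-driven β-lactamase reporter and co-expressed M1 receptor, stimulated with carbachol (final 1 uM, ~EC50), compound titration, 5 h at 37 °C. CCF4 loaded 1 h at RT; 460/530 nm ratio gave %activity and AC50.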

Assay [14] concerns the target Lysosomal acid glucosylceramidase (Homo sapiens) (UniProt P04062). Put plainly: Glucocerebrosidase-p2 (AID 348; in the data active = potency below about 10 µM; note: potency is the fitted concentration of half-maximal effect). Conditions: purified GBA, blue fluorogenic substrate, 40 min. The gist of the method:
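Normal human glucocerebrosidase (0.2 nM) with blue fluorogenic substrate (80 uM final) in citrate/phosphate pH 5.9 with 10mM sodium taurocholate, 0.01% tween-20; 40 min RT, NaOH/glycine stop; fluorescence Ex 365/Em 440; AC50 from a titration from 0.6 nM upwards.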

The target of assay [15] is Ubiquitin carboxyl-terminal hydrolase 1 (Homo sapiens) (UniProt O94782). Put plainly: Inhibitors of USP1/UAF1: Pilot qHTS (AID 504865). Note: nearly all actives have a fitted effect of over 35% in size. Note: potency is the fitted concentration of half-maximal effect. The gist of the method: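 Enzyme-free wells gave the negative control, while test wells held 1nM USP1/UAF1 preincubated with compound for 15 min at room temperature. Ub-Rho at 150nM final started the reaction, and fluorescence at 480/540 nm was recorded kinetically.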

Assay [16] addresses Rap guanine nucleotide exchange factor 3 (Homo sapiens) (UniProt O95398). Briefly: Confirmatory qHTS for antagonist of cAMP-regulated guanine nucleotide exchange factor 3 (EPAC1) (AID 1645880).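 Note: plate controls were DMSO only for no effect and full effect of the ATA control for full effect; nearly all actives have a fitted effect of over 55% in size.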 The gist of the method:
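Released BODIPY-GDP fluoresces less than Rap1-bound BODIPY-GDP; the signal is followed at 480/540 nm at 5-min intervals over 30 min, after 5 min at room temperature. Reactions contain 100 nM EPAC1, 250 nM RAP1B-BODIPY-GDP and 50 uM GDP; results are normalized to ATA and DMSO.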

Assay [17] has the same target. Put plainly: Confirmatory qHTS for agonist of cAMP-regulated guanine nucleotide exchange factor 3 (EPAC1) (AID 1645881).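 Note: EPAC1 catalysed release of BODIPY-GDP from Rap1B seen as fluorescence loss; 100% = effect of cAMP agonist control; nearly all actives have a fitted effect of over 75% in size.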
The target in assay [18] is Rap guanine nucleotide exchange factor 4 (Homo sapiens) (UniProt Q8WZA2). Briefly: Confirmatory qHTS for agonist of cAMP-regulated guanine nucleotide exchange factor 4 (EPAC2) (AID 1645884).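 Note: nucleotide exchange releases bodipy-GDP from Rap1 and this lowers its fluorescence; % is set by controls: 0 for no effect and ±100 for the full control effect; nearly all actives have a fitted effect of over 65% in size.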
Assay [19] has the same target. Briefly: Confirmatory qHTS for antagonist of cAMP-regulated guanine nucleotide exchange factor 4 (EPAC2) (AID 1645885). Note: % is set by controls: 0 for no effect and ±100 for the full control effect; nearly all actives have a fitted effect of over 25% in size.
For assay [20], the target named is Dual specificity protein kinase CLK4 (Homo sapiens) (UniProt Q9HAZ1). Briefly: qHTS Assay for Inhibitors of CDC-like Kinase 4 (ADP-FP Assay) (AID 1795).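 Note: recombinant human CLK4 phosphorylating RS repeat peptide at 1 µM ATP; % is set by controls: 0 for no effect and ±100 for the full control effect; nearly all actives have a fitted effect of over 60% in size.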 The gist of the method: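 Kinase activity was followed as ADP output, converted from fluorescence polarization with a calibration curve. Reactions ran one hour at low ATP (1 uM) with RS peptide substrate.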
Setting [21] is: measured here: cell count channel max response.
Where [22] appears, read: measured here: lipid channel max response.

Chain of 3',5'-cyclic-AMP phosphodiesterase 4B (Homo sapiens) (Q07343 whole entry, looked up): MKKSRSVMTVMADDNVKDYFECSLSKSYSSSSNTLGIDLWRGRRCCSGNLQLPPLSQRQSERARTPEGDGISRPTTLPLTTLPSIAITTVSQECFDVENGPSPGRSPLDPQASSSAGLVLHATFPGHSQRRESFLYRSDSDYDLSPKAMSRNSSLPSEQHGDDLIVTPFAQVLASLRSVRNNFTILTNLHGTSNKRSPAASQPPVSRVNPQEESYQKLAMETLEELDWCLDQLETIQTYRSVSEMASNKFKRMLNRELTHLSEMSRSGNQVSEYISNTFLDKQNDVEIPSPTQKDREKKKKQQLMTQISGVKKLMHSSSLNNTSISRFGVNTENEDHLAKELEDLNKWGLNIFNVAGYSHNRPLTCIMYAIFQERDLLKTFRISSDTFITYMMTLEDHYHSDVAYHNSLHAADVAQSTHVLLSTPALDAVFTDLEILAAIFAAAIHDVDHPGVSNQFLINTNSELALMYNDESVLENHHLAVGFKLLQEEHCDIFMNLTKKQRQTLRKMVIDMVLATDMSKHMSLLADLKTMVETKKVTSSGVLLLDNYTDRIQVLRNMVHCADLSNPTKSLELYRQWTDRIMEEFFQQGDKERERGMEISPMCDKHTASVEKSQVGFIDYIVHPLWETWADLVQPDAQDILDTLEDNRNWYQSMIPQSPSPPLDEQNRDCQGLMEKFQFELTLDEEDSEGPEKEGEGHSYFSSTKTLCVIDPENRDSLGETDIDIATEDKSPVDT
Chain of Cytochrome P450 3A4 (Homo sapiens) (P08684 whole entry, looked up): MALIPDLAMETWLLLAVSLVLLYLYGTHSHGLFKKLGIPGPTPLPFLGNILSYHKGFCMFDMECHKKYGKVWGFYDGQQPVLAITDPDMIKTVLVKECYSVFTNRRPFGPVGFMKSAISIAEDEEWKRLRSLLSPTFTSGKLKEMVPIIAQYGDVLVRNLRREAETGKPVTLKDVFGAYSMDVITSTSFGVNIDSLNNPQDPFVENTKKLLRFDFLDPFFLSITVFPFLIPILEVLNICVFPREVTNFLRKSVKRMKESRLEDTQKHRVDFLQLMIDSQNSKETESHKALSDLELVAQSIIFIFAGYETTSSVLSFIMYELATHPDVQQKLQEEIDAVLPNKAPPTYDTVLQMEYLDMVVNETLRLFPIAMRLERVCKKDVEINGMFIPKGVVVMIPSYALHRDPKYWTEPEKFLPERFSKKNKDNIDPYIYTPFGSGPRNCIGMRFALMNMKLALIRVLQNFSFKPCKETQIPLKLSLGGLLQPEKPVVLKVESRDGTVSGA
Chain of Glucocorticoid receptor (Homo sapiens) (P04150 whole entry, looked up, the tested form may be a part): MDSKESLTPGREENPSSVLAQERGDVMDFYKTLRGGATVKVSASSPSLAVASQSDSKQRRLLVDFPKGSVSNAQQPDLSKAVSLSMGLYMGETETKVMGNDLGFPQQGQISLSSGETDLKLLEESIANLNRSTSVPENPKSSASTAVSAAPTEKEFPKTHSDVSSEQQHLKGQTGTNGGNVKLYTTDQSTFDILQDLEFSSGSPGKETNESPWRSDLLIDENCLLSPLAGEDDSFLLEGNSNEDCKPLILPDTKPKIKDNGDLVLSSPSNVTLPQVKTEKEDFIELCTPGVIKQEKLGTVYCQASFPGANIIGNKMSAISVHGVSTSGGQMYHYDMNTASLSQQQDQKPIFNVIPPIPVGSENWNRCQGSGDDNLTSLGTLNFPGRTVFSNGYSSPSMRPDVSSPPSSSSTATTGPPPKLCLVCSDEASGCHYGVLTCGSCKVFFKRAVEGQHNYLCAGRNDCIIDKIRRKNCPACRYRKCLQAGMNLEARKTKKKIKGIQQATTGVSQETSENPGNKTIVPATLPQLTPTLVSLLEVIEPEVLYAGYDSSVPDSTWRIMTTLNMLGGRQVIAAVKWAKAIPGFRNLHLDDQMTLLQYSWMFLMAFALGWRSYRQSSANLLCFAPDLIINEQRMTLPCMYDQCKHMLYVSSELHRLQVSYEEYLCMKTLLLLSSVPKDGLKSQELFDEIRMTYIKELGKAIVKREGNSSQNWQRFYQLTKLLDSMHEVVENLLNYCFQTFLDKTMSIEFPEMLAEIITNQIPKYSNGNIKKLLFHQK
Chain of Rap guanine nucleotide exchange factor 4 (Homo sapiens) (Q8WZA2 whole entry, looked up): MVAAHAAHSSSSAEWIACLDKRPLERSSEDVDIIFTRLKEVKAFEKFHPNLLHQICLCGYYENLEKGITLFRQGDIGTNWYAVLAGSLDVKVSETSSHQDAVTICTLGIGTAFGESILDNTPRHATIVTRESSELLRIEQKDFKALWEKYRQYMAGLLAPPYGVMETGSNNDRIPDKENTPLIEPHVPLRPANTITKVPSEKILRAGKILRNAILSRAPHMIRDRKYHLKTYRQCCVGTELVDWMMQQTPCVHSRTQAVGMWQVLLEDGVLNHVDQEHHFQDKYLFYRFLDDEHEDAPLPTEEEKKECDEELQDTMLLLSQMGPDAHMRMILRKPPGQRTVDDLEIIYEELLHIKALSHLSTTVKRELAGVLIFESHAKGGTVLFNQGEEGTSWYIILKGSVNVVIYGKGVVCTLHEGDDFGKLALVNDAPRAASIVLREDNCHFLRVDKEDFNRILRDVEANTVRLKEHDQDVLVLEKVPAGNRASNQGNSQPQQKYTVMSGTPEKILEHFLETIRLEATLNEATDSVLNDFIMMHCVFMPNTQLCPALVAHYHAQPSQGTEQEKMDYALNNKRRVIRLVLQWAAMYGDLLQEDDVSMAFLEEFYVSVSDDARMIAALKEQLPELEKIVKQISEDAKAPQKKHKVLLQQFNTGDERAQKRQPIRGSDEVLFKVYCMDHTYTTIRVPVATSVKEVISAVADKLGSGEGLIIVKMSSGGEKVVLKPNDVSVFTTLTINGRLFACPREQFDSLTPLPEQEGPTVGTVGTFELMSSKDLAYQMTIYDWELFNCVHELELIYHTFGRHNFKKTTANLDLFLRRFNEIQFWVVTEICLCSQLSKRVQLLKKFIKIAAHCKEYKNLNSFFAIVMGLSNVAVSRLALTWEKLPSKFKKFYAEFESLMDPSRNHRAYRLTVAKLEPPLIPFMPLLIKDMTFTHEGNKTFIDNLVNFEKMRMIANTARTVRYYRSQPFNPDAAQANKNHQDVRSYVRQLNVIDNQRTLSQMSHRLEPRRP
Chain of Rap guanine nucleotide exchange factor 3 (Homo sapiens) (O95398 whole entry, looked up): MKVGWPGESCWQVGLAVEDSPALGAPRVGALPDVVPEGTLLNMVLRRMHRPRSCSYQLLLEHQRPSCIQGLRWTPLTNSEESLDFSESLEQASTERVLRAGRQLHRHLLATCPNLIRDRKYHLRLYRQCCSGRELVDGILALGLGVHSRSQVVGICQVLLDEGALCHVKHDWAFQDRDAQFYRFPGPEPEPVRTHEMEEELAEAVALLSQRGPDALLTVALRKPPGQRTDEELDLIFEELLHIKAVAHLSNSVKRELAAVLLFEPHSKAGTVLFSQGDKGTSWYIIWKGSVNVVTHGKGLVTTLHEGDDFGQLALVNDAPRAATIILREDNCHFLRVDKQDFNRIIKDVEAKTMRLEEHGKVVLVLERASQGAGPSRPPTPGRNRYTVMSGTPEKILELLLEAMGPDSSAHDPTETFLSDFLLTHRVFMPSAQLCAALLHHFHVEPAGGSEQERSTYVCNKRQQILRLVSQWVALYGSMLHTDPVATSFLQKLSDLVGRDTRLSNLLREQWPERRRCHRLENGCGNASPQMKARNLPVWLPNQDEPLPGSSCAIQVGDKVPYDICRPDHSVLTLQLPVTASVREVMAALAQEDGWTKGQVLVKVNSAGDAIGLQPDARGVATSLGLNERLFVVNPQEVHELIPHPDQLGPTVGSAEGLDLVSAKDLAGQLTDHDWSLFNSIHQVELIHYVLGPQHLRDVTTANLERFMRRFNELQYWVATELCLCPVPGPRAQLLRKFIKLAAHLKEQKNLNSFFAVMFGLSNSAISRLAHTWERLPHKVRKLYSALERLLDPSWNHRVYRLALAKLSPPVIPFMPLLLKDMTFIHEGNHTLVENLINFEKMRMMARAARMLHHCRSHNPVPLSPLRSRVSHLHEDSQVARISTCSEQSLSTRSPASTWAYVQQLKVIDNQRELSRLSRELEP
Chain of Ubiquitin carboxyl-terminal hydrolase 1 (Homo sapiens) (O94782 whole entry, looked up): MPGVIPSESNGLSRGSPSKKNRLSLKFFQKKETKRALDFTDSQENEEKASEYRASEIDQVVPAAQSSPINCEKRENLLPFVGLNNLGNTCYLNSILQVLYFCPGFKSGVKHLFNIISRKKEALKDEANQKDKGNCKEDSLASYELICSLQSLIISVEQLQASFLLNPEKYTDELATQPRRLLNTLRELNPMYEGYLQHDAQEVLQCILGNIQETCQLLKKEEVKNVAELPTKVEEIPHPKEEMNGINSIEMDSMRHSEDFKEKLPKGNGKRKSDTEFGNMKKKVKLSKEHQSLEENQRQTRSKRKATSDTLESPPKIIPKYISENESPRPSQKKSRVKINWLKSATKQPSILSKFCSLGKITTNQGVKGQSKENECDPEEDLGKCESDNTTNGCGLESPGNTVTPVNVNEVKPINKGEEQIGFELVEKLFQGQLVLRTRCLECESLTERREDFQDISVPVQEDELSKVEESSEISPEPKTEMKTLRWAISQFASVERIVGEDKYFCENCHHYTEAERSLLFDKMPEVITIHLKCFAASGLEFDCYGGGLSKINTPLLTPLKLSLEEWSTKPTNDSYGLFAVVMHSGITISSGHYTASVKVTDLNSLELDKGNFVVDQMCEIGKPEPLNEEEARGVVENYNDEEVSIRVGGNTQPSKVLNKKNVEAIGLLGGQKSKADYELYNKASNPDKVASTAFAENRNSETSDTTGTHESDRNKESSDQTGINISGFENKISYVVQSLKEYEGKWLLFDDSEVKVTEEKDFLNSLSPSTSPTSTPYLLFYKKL

For the molecule `Cc1noc(C)c1C(=O)N1CCC2(CC1)CN(c1ccccn1)C2`, the activity change, negative = inhibition in [1] was 23.5% (inactive); in assay [6], 4.72% (inactive). Besides, the activity, negative = inhibition in assay [2] was 3.57% (inactive). The Potency in [3] was > 46 µM (inactive). The Potency entry in assay [4] and in assay [5] was “inactive” each time. Further, the values for the max response in [6] (setting [21]) and in [6] (setting [22]) were 6.89% and 15.4%, respectively. The result in assay [7] was inactive.
Consider `CS(=O)(=O)Nc1cccc(-c2ccc3ncnc(Nc4ccc(F)cc4)c3c2)c1`, for which the Potency is 0.794 µM (active) in [8], > 46 µM (inactive) in assay [9], > 46 µM (inactive) in assay [3] and 7.94 µM (active) in [10]. Besides, in assay [2], the activity, negative = inhibition was 4.21% (inactive). The Potency entry in [4] and in assay [11] was “inactive” each time. In addition, the result in assay [12] and in [7] was inactive. For the same molecule, in [6], the activity change, negative = inhibition is 2.96% (inactive). Further, the max response in assay [6] (setting [21]) is -27.4%; in assay [6] (setting [22]), -14.7%.
In the case of `O=C(c1ccncc1)N1CCC2(CCN(Cc3nccs3)CC2)CC1`, the activity change, negative = inhibition in assay [1] is 6.32% (inactive); in [6], -1.51% (inactive). Moreover, the Potency result in assay [8] and in [5] was “inactive” each time. The activity, negative = inhibition in assay [2] is 4.96% (inactive). The Potency in assay [3] is > 46 µM (inactive). The results for the max response in [6] (setting [21]) and in [6] (setting [22]) were 5.19% and 5.04%, respectively. For the same molecule, the result in assay [7] was inactive.
With `O=C(c1ccco1)N1CCC[C@@]2(CCN(c3ccccn3)C2)C1`, the results for the activity change, negative = inhibition in assay [1], in assay [13] and in assay [6] were 4.46% (inactive), -3.78% (inactive) and 4.34% (inactive), respectively. Moreover, the activity, negative = inhibition in [2] is -0.822% (inactive). In addition, the Potency in [3] was > 46 µM (inactive). In addition, the Potency entry in assay [4] and in [5] was “inactive” throughout. Besides, the figures for the max response in assay [6] (setting [21]) and in [6] (setting [22]) were 22.6% and 30%, respectively. Besides, the outcome in [7] was inactive.
Regarding `CN(C)c1ncc2nc(-c3ccc(F)cc3)c(=O)n(-c3ccccc3)c2n1`, the Potency in [14] was > 11.4 µM (inactive); in assay [9] it was > 9.22 µM (inactive); in assay [3], > 46 µM (inactive). Besides, the activity change, negative = inhibition in assay [1] was -8.28% (inactive); in assay [13], 20.7% (inactive). Besides, in [2], the activity, negative = inhibition is 28.3% (inactive). For the same molecule, the Potency result in [4], in [15], in assay [16], in [17], in assay [18] and in assay [19] was “inactive” in each case. Further, in assay [7], the result was inactive.
With `COc1ccc(CNc2cc(-c3ccccc3C)ncn2)c(OC)c1`, the values for the Potency in [14], in assay [9] and in [3] were > 11.4 µM (inactive), > 46 µM (inactive) and > 46 µM (inactive), respectively. In addition, the activity change, negative = inhibition in [13] was -16.6% (inactive). Also, in assay [2], the activity, negative = inhibition was -12.7% (inactive). Moreover, the Potency entry in assay [4], in [20], in assay [16], in assay [17], in assay [18] and in assay [19] was “inactive” in each case. Moreover, in assay [7], the outcome was inactive.
`COCC(=O)N1CCC2(CCN(Cc3ccc(C#N)cc3)CC2)CC1`: the values for the activity change, negative = inhibition in [1] and in assay [6] were -9.28% (inactive) and 4.27% (inactive), respectively. Moreover, the activity, negative = inhibition in assay [2] was -0.16% (inactive). Further, the Potency in [3] was > 46 µM (inactive). The Potency result in assay [4] and in assay [5] was “inactive” throughout. Besides, the results for the max response in assay [6] (setting [21]) and in assay [6] (setting [22]) were 17% and 24.9%, respectively. In [7], the result was inactive.
Regarding `COc1cc(C)c2c(c1C=O)Oc1c(c(C)c(O)c3c1C(O)OC3=O)OC2=O` (stereo not given), the Potency in assay [10] was 12.6 µM (active); in [15], 56.2 µM (active). Moreover, the Potency result in assay [11] is “inactive”. The molecule was classed as inactive in [12] and in assay [7]. Moreover, the activity change, negative = inhibition in [6] is 4.32% (inactive). The max response in assay [6] (setting [21]) came to 5.41%; in [6] (setting [22]), 11.3%.
Take `Cc1cc(OC(=O)c2c(C)cc(O)cc2O)cc(O)c1C(=O)O`: the Potency in assay [10] is 12.6 µM (active). The Potency result in [11] and in assay [15] was “inactive” in each case. Also, the molecule was classed as inactive in assay [12] and in [7]. For the same molecule, the activity change, negative = inhibition in assay [6] is 8.43% (inactive). Also, the max response amounted to 13% in [6] (setting [21]) and 23.1% in assay [6] (setting [22]).
